Most compounds without a hit are left out; they make up all but 5.7% or so of the library.
AHR activator = AHR activators, primary screen, cell-based, luminescence, luciferase reporter, human | 320,000 tested, 2.5% active | AID 2796, 2010 | activation, % at 5 µM | AHR-responsive luciferase reporter cells; in the data active means activation above about 47%;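 further: 0% = vehicle wells and 100% = reference agonist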
ssDAF12 agonist = S. stercoralis DAF-12 nuclear receptor activators, primary screen, cell-based, luminescence, HEK293, GRIP1 co-expression, lit1-tk-luc | 370,000 tested, 1% active | HEK293 ssDAF-12/GRIP1 lit1-tk-luc reporter; % of 3 µM dafachronic acid response | AID 652126, 2013 | Nuclear hormone receptor DAF-12 (Strongyloides stercoralis) | activation, % at 6.8 µM;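 active means activation above the mean over all tested compounds plus 3 SD, cut at about 0.9% in these data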;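 further: 0% = DMSO-only wells and 100% = 3 µM delta7-dafachronic acid wells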
hcDAF-12 act = H. contortus DAF-12 nuclear receptor activators, primary screen, cell-based, luminescence, HEK293, lit1-tk-luc reporter | HEK293 hcDAF-12 lit1-tk-luc reporter; 0% DMSO, 100% Δ7-dafachronic acid | activation, % at 6.8 µM | 370,000 tested, 1.4% active;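 active means activation above the mean of all tested compounds plus 3 SD, cut at about 5.5% in these data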;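 further: 100% = response to 3 µM Δ7-dafachronic acid high control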
hgDAF-12 ag = H. glycines DAF-12 receptor agonists, primary screen, cell-based, luminescence, HEK293, GAL4 fusion, UAS-luciferase; HEK293 GAL4-hgDAF12 UAS-luciferase reporter, agonist luminescence; normalized to butyrate control; activation, % at 6.8 µM; 370,000 tested, 1.8% active; AID 687014, 2013;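 active means activation above a cutoff set at the mean of all screened compounds plus 3 SD, cut at about 10% in these data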;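 further: 0% = DMSO wells and 100% = sodium butyrate wells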
DAX1 inh-1 = DAX1 (NR0B1) inhibitors, primary screen, cell-based, HEK293, Gal4-DAX1, luciferase luminescence; 340,000 tested, 0.99% active; Nuclear receptor subfamily 0 group B member 1 (Homo sapiens), P51843; inhibition, % at 6.75 µM; HEK293 Gal4-DAX1 luciferase reporter; AID 504766, 2011;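 active means inhibition above the mean over all tested compounds plus 3 SD, cut at about 4.2% in these data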;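 further: 0% = DAX1-transfected cells with DMSO and 100% = empty-vector control cells with DMSO; inhibition shows as a rise in luminescence from relieved DAX1 repression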
Target sequence (P51843 207-470 limits assumed): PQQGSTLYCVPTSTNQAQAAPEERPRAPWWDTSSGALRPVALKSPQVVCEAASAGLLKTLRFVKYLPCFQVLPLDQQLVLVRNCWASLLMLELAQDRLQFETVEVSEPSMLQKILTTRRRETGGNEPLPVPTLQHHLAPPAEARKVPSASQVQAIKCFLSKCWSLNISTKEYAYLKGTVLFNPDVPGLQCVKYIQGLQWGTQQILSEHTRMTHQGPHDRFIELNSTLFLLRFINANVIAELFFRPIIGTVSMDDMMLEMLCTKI
DAX1 inh-2 = DAX1 (NR0B1) inhibitors on StAR promoter, primary screen, cell-based, luminescence, SF-1 (NR5A1), full-length DAX-1; HEK293T StAR-luciferase reporter, SF-1/DAX-1 repression relief; 370,000 tested, 1.1% active; inhibition, % at 6.8 µM;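 active means inhibition above the mean over all tested compounds plus 3 SD, cut at about 3.6% in these data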;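 further: 0% = DAX-1 cells with DMSO and 100% = cells lacking DAX-1 with DMSO; higher inhibition means more luminescence from relief of DAX-1 repression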
* marks the source's active call; other numbers are inactive results; x = not tested or not shown.

SMILES | AHR activator | ssDAF12 agonist | hcDAF-12 act | hgDAF-12 ag | DAX1 inh-1 | DAX1 inh-2
O=C(O)Cn1cc(C(=S)N2CCCCC2)c2ccccc21 | 2 | -2 | 3 | 0 | 6.2* | 1
c1ccc(CCCCc2ccncc2)cc1 | x | -1 | -1 | 2 | -1 | -1
COC(=O)CCN(Cc1cccc(OC)c1OC)S(=O)(=O)c1ccccc1Br | x | -1 | -2 | 1 | x | -2
CCCNC(=O)c1cc2c(C(F)(F)F)nn(C)c2s1 | 4 | -1 | -2 | -2 | 0 | -1
Oc1c(/C=N/c2ccccn2)sc2ccccc12 | 24 | 1 | 4 | 3 | 4.7* | 1
COc1cc(C2NC(=S)NC(C)=C2C(=O)Nc2ccc(C)cc2)ccc1O (configuration not stated) | 6 | 0 | 3 | 11* | 2 | 2
O=C(Nc1ccccc1)N1CCn2c1nc1ccccc12 | 51* | 0 | 6 | 2 | 1 | 0
COC(=O)[C@]1(C)N[C@H](CN(C)C(C)=O)[C@@H]2C(=O)N(Cc3ccccc3)C(=O)[C@@H]21 | 0 | 3.7* | 0 | -1 | 0 | 0
CC1=C/C(=N\NC(=S)NCCc2ccccc2)CC(C)(C)C1 | 4 | -1 | 5 | 5 | 1 | 2
CC(=O)CSc1nnc(C(F)(F)F)n1C | -3 | -1 | 0 | -3 | -2 | 0
COc1ccc(CCNC(=O)c2ccc(SC)cc2OC)cc1 | -3 | -1 | -1 | 5 | 0 | 0
Cc1ccc(CONC(=O)c2ccc(Cl)cc2)cc1 | 73* | -1 | 1 | 6 | 1 | 1
N#CCCN(C(=O)COc1ccc(F)cc1Br)c1ccccc1F | 2 | -2 | -1 | -1 | 0 | 0
O=C(CN(Cc1ccco1)C(=O)c1cc(=O)[nH]c2ccccc12)Nc1ccccc1C(F)(F)F | 1 | -1 | 0 | -2 | 6.3* | 0
C/C(CC(=O)Nc1ccc(Cl)cc1Cl)=N\NC(=O)C(=O)NCCO | 1 | 0 | -1 | 1 | -1 | 0
CC1(C)CCC(=O)N2CC[C@H]3C[C@H](OC(=O)Nc4ccc5c(c4)OCO5)C[C@@H]1[C@H]32 | 60* | -1 | 1 | 9 | 1 | 0
COc1ccc(-c2nc(SC(C)C(=O)NC3CC3)n[nH]2)cc1 (configuration not stated) | x | -1 | 2 | 2 | 4.5* | 2
COc1ccc(-c2cn3cccc(C)c3n2)cc1Br | 12 | 0 | 3 | 8 | 3 | 2
CCn1c2ccccc2c2cc(NC(=O)CSc3nnc(-c4ccc(OC)cc4)n3N)ccc21 | 48* | -2 | -2 | -3 | 0 | -1
OC(c1cccs1)(c1cccs1)C1C[N+]2(CF)CCC1CC2 (configuration not stated) | -4 | -1 | 5.8* | 0 | 1 | 0
COc1cccc2cc(-c3nc4ccccc4o3)c(=O)oc12 | 18 | 0 | 2 | 11* | 4.4* | 2
O=C1NCC(CN(c2ccccc2)c2ccccc2)O1 (configuration not stated) | 0 | -1 | -2 | -1 | 6.7* | -1
c1ccc(C2=NNC(c3ccccn3)=NN2)nc1 | 11 | 0 | 2 | 9 | 1 | 1
CC1CCCC(NC(=O)NC(=O)COC(=O)c2ccc(O)cc2O)C1C (configuration not stated) | -1 | -1 | 0 | -2 | 0 | -1
O=C(O)c1cccc(-c2noc(-c3cccc(Cl)c3)n2)c1 | -5 | 0 | 4 | 13* | -2 | 2
SMILES | AHR activator | ssDAF12 agonist | hcDAF-12 act | hgDAF-12 ag | DAX1 inh-1 | DAX1 inh-2
CCOC(=O)C1=CCC(c2ccc(C)cc2)N(S(=O)(=O)c2ccc(C)cc2)C1 (configuration not stated) | x | -1 | -2 | 1 | x | -2
N#Cc1cc([N+](=O)[O-])ccc1NCCCn1ccnc1 | 37 | -1 | 0 | 0 | 0 | 0
Cc1ccc(N(C(=O)CCC(=O)Nc2cc(C)on2)C(C(=O)NC2CCCC2)c2ccccc2)cc1 (configuration not stated) | 4 | -2 | -2 | 1 | 0 | 0
COc1ccccc1CNC(=O)c1cc(-c2ccncc2)nc2c(Cl)cccc12 | 46 | 1 | 6.0* | 0 | 0 | 2
CN(C1CCCCC1)S(=O)(=O)c1ccc(S(=O)(=O)N2CCN(CCC#N)CC2)cc1 | 0 | -1 | 0 | 0 | 5.7* | 0
COc1ccc(/C=C2\SC(=O)N(CCC(=O)N(C)C3CCS(=O)(=O)C3)C2=O)cc1 (configuration not stated) | 0 | -1 | -1 | -1 | 0 | 0
Cc1cc(N2CCN(C(=O)OC(C)(C)C)C[C@H]2C)ccc1N1CC[C@@H](O)C1 | x | -1 | 0 | -4 | x | -3
Cn1c(=O)n(C)c2cc(NC(=O)COc3ccc(F)cc3)ccc21 | -2 | -1 | -3 | -1 | 1 | 0
O=C(c1ccc(N2CCCC2=O)cc1)N1CCN(c2cccc(C(F)(F)F)c2)CC1 | x | -2 | -2 | -3 | 2 | -1
Cc1ccc(C(=O)NC(C(=O)OCc2cn3cc(Cl)ccc3n2)C(C)C)cc1 (configuration not stated) | 0 | -1 | -2 | -3 | 0 | 3
CC(=O)c1ccc(N=C2C(=O)Nc3ccccc32)cc1 | 4 | -1 | -1 | 5 | -2 | 0
Cn1c2ccc(F)cc2c2ncn(CCN3CCOCC3)c(=O)c21 | 40 | 0 | 3 | 3 | 7.2* | 0
Cc1cc(C)c(C#N)c(OCC(=O)c2ccccc2)n1 | 52* | -1 | 2 | 2 | 1 | -1
COc1ccc(C)cc1Nc1n[n+](-c2ccccc2)c(-c2cc([N+](=O)[O-])cc(OC)c2O)s1 | 10 | x | x | x | 0 | x
O=C(NCc1ccccc1OC(F)(F)F)C1CCC(=O)N(CCCN2CCOCC2)C1 (configuration not stated) | x | -1 | 0 | 1 | 2 | 1
Cc1cc(Oc2ccc(=O)[nH]n2)nc(Cl)n1 | 10 | -2 | 1 | 4 | 0 | 0
Cc1cc(N/C=C\c2nnnn2-c2ccccc2)no1 | 69* | 0 | 1 | 6 | 1 | -1
COc1ccc(S(=O)(=O)N2CCCCC2)cc1NC(=O)Cc1c[nH]c2ccccc12 | 14 | -1 | 0 | 1 | -2 | -1

Source: PubChem (The Scripps Research Institute Molecular Screening Center)
